Data on 61 compounds can be found in PubChem BioAssay AID504329 (Southern Research Specialized Biocontainment Screening …, 2011).

The structures appear in SMILES notation. “And” between values parts separate entries of the source, which are not always exact repeats. Equal entries are not always repeated. Out of some 340,000 compounds screened, about 1,000 (0.29%) were called active. Not all results are given here. Potency and affinity values are given separately. Unmarked numbers belong to inactive results. Cut-off read from the data, not from the text of the source: inconclusive = inhibition above about 27% without an active follow-up result; inactive = below that.

A word on the inhibition: it is the change of the read-out against control, counted positive when it falls.

The assay is described as follows: NS1A inhibition, H1N1 influenza, cell based functional assay (AID 504329). To be noted: percent inhibition, at 12.5 µM, stronger effect = higher value.
For `O=[N+]([O-])c1cc(Cl)c(O)c2ncccc12`, the inhibition was -6.45%. Consider `Oc1ccc2ccccc2c1CN1CCN(c2ccccc2)CC1`, for which the inhibition was 0.87%. For the compound `O=S(=O)(c1ccc(Cl)cc1)N1CCN(Cc2ccc(O)c3ncccc23)CC1`, the inhibition was 19.8%. In the case of `Oc1ccc(COCc2ccccc2)c2cccnc12` it was 22.4%; in that of `O=[N+]([O-])c1cc2c(cc1CN1CCN(c3ccccc3)CC1)OCO2`, 1.15%; in that of `c1ccc(N2CCN(Cc3ccnc4ccccc34)CC2)cc1`, -0.44%. Then `COc1ccc(C2C(C(=O)Nc3cc(C)on3)c3ccccc3C(=O)N2C)cc1` (stereo unspecified), with 7.42%; and `CCCCNS(=O)(=O)c1cc(-c2nn(C)c(=O)c3ccccc23)ccc1C`, with -6.29%; and `CC(=O)N1N=C(c2ccc(Br)cc2)OC12CCCC2`, with -0.33%. As to `C=CCSc1nc(N)c(C(=O)Nc2ccccc2OC)cc1C(=O)Nc1ccccc1`, the inhibition is 6.7%. As to `COc1ccccc1NC(=O)c1c(N=Cc2c(O)ccc3ccccc23)cnn1C`, the inhibition is 15.2%.

Turning to `Cc1cc(OCC(=O)OCC(=O)N2CCc3ccccc3C2)ccc1Cl`, the inhibition was -4.55%. As to `Cc1ccc(NN=C2C(=O)OC(C)(C)OC2=O)c(C)c1`, the inhibition was -14.3%. In the case of `Cc1ccc(C2Nc3ccccc3NC3=C2C(=O)CC(C)(C)C3)c(O)c1` (stereo unspecified) it was -4.27%.

As for `O=C(c1ccccc1F)N1CCN(C(=O)C(c2ccccc2)c2ccccc2)CC1`, the inhibition is 6.85%. In the case of `O=c1ccc(Cl)nn1-c1ccccc1` it was -0.77%; in that of `CSCCC(NC(=O)COc1ccccc1)C(=O)N1CCCCC1` (stereo unspecified), 0.87%.

Take `CC(=O)c1ccc(S(=O)(=O)NCCCC(=O)N(C)Cc2ccc3c(c2)OCO3)cc1`: the inhibition is -23.5%.

For `Cc1cc(NC(=O)CC#N)n(-c2nc3ccccc3[nH]2)n1`, the inhibition is -16.5%. As to `CCOC(=O)C(=O)Nc1cc(C)nn1-c1nc2ccccc2[nH]1`, the inhibition is 11.3%. Then `CCCOc1ccc(C(C)=O)cc1CSc1nc(O)cc(=O)[nH]1`, with 4.86%; and `COc1ccc(C(=O)NCC(=O)N2CCN(C(=O)c3ccco3)CC2)cc1`, with -3.4%; and `O=C(COc1c(Br)cc(Br)cc1Br)N/N=C/c1ccco1`, with -0.44%. Then `CN(C)CCCNC(=O)c1ccccn1`, with -2.43%. In the case of `COc1cc(NCc2ccccc2O)c2ncccc2c1` it was -8.87%.

As to `CN(C)CCCNC(=O)c1ccc(-c2ccccc2)cc1`, the inhibition was -6.67%. Regarding `CN(C)CCCNc1c2ccccc2nc2ccccc12`, the inhibition was -0.82%. Then `CC(C)C(=O)N1CCC(n2nccc2NC(=O)CCOc2ccccc2)CC1`, with 0.18%; and `COc1ccc(/C=N/NC(=O)CN2CCS(=O)(=O)CC2)cc1`, with -0.94%. Then `CCOC(=O)c1[nH]c2c(c1-c1ccccc1)C(=O)CC(c1ccc(OC)c(OC)c1)C2` (stereo unspecified), with 8.75%; and `O=C(NC(Cc1ccccc1)C(=O)O)/C(=C/c1ccccc1)NC(=O)c1ccc(Br)o1` (stereo unspecified), with 3.22%. Regarding `CCCCCn1c(=NC(=O)c2cccnc2)c(C#N)cc2c(=O)n3cccc(C)c3nc21`, the inhibition is -3.21%. On to `O=C(COC(=O)c1cccc(S(=O)(=O)NCc2ccccc2)c1)c1ccccc1`, for which the inhibition is 3.76%. With `O=C(NCC(c1cccs1)N1CCOCC1)c1ccc(Cl)c(S(=O)(=O)N2CCOCC2)c1` (stereo unspecified), the inhibition is -3.43%. Then `Nc1nonc1-n1nnc(C(=O)N/N=C/c2ccccc2Br)c1CN1CCCC1`, with 1.45%. In the case of `CC1CCN(Cc2c(C(=O)N/N=C/c3ccccc3O)nnn2-c2nonc2N)CC1` it was -0.06%. In the case of `O=C(CN1C(=O)c2cccc3cccc1c23)NCC1CCCO1` (stereo unspecified) it was 7.9%.

On to `Cc1[nH]c(=O)c(C#N)c(C)c1CSc1ncccn1`, for which the inhibition was -0.63%.

In the case of `S=C(Nc1ccccc1)c1ccccn1`, the inhibition was 3.81%.

Regarding `CN(C)c1ccc(NC(=S)c2ccc3ccccc3n2)cc1`, the inhibition is 5.3%.

With `Cc1cc(C)c2oc(C(=O)N(Cc3ccccc3)C3CCS(=O)(=O)C3)cc(=O)c2c1` (stereo unspecified), the inhibition was -2.06%.

As for `CC1(C)S[C@@H]2[C@H](NC(=O)Cc3ccccc3)C(=O)N2[C@H]1C(=O)O`, the inhibition is -10.5% and 1.49%. Regarding `CC1(C)SC2c3ccccc3C(=O)N2C1C(=O)O` (stereo unspecified), the inhibition was -0.07%. Then `CC(C)C[C@H]1COCCS(=O)(=O)N1Cc1cccc(C(F)(F)F)c1`, with -20%; and `O=C(NC1CCCCC1)C1CCN(c2nnnn2-c2ccccc2)CC1`, with -1.63%; and `Cc1ccc(SCC(=O)NCc2ccccc2)cc1`, with -3.04%. In the case of `Cc1ccccc1NC(=O)N(C(C)C)C(C)C` it was -12.5%; in that of `Nc1c(NC2CCCCC2)c2ccccc2oc1=O`, 4.37%.

As to `O=C(Nc1ccccc1NC(=O)NC1CCCCC1)NC1CCCCC1`, the inhibition was 14%.

As for `Cc1nc(NC(=O)c2cc3c(C)nn(-c4ccccc4)c3s2)sc1C(=O)Nc1ccccc1`, the inhibition was 0.17%. Then `COc1ccc(N2CC(C(=O)N/N=C/c3ccccc3)CC2=O)cc1` (stereo unspecified), with -7.3%; and `CN(C)c1ccc(-c2n(C)c3ccccc3[n+]2C)cc1`, with 28.5%. Then `CN(C)c1ccc(/C=N/c2cc(-c3ccccc3)nn2-c2ccccc2)cc1`, with -1.42%; and `COc1ccc(-c2cc(-c3ccccc3)[n+](C)c(-c3ccccc3)c2)cc1`, with -1.4%; and `C[n+]1c(-c2ccccc2)cc2c(=Cc3ccccc3)c3ccccc3n21`, with -16.8%.

Regarding `CN(c1ccc(Cl)cc1)c1cc(=O)n(C)c2ccccc12`, the inhibition was 3.91%.

Consider `CCCCC1(C)OC(=O)C(=Cc2ccc(N(C)C)cc2)C(=O)O1` (stereo unspecified), for which the inhibition was 0.99%.

On to `CN(C)c1ccc(/C=C2\SC(=O)N(CC(O)Cn3c4ccccc4c4ccccc43)C2=O)cc1` (stereo unspecified), for which the inhibition is -1.11%.

For `COc1ccc2c(c1)c(=O)cc(-c1ccccc1)n2C`, the inhibition is 0.17%. In the case of `CC(C)(C)CN1CCNC[C@H]1Cc1cccc2ccccc12` it was 4.41%; in that of `CNCC(O)c1cc(OCc2ccccc2)c(OCc2ccccc2)cc1F` (stereo unspecified), 2.8%.
